# Experimental data: the supplement of paper PMC4466140
# B1: unnamed (peptide)
# chain: PIVPSSPAPPLPLSG
# Target: AgAbp1
# Assay: SPOT peptide array binding signal intensity (averaged, normalized) (arbitrary units (background-subtracted, floor 0; scale differs between SH3 domains)); higher = stronger binding of the SH3 domain to the peptide
# Summary of the method: (§1)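 Four yeast species supplied the SH3 domains, which were expressed as GST fusions in E. coli BL21(DE3) and purified on glutathione Sepharose. Incubation with cellulose membranes carrying synthetic 15-mer peptides, cysteines exchanged for serines, ran overnight at 4°C at 10 μg/ml in TBS-based blocking buffer. Binding signal is reported as normalized, background-subtracted spot intensity averaged over replicates, in arbitrary units not shared between domains.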
row,Binder,SPOT peptide array binding signal intensity
1,B1,≤ 0

# Target: AgBbc1
# Assay: as above
# Summary of the method: as §1
row,Binder,SPOT peptide array binding signal intensity
1,B1,≤ 0

# Target: AgBem1-D1
# Assay: as above
# Summary of the method: as §1
row,Binder,SPOT peptide array binding signal intensity
1,B1,≤ 0

# Target: AgBzz1-D1
# Assay: as above
# Summary of the method: as §1
row,Binder,SPOT peptide array binding signal intensity
1,B1,≤ 0

# Target: AgBzz1-D2
# Assay: as above
# Summary of the method: as §1
row,Binder,SPOT peptide array binding signal intensity
1,B1,≤ 0

# Target: AgCyk3
# Assay: as above
# Summary of the method: as §1
row,Binder,SPOT peptide array binding signal intensity
1,B1,≤ 0

# Target: AgFus1
# Assay: as above
# Summary of the method: as §1
row,Binder,SPOT peptide array binding signal intensity
1,B1,≤ 0

# Target: AgHof1
# Assay: as above
# Summary of the method: as §1
row,Binder,SPOT peptide array binding signal intensity
1,B1,≤ 0

# Target: AgHse1
# Assay: as above
# Summary of the method: as §1
row,Binder,SPOT peptide array binding signal intensity
1,B1,13.5

# Target: AgLsb1
# Assay: as above
# Summary of the method: as §1
row,Binder,SPOT peptide array binding signal intensity
1,B1,≤ 0

# Target: AgLsb4
# Assay: as above
# Summary of the method: as §1
row,Binder,SPOT peptide array binding signal intensity
1,B1,≤ 0

# Target: AgMyo5
# Assay: as above
# Summary of the method: as §1
row,Binder,SPOT peptide array binding signal intensity
1,B1,3230

# Target: AgNbp2
# Assay: as above
# Summary of the method: as §1
row,Binder,SPOT peptide array binding signal intensity
1,B1,≤ 0

# Target: AgRvs167
# Assay: as above
# Summary of the method: as §1
row,Binder,SPOT peptide array binding signal intensity
1,B1,≤ 0

# Target: AgSho1
# Assay: as above
# Summary of the method: as §1
row,Binder,SPOT peptide array binding signal intensity
1,B1,≤ 0

# Target: AgSla1-D1-D2
# Assay: as above
# Summary of the method: as §1
row,Binder,SPOT peptide array binding signal intensity
1,B1,7

# Target: AgSla1-D3
# Assay: as above
# Summary of the method: as §1
row,Binder,SPOT peptide array binding signal intensity
1,B1,≤ 0

# Target: CaAbp1-D1
# Assay: as above
# Summary of the method: as §1
row,Binder,SPOT peptide array binding signal intensity
1,B1,≤ 0

# Target: CaAbp1-D2
# Assay: as above
# Summary of the method: as §1
row,Binder,SPOT peptide array binding signal intensity
1,B1,≤ 0

# Target: CaBbc1
# Assay: as above
# Summary of the method: as §1
row,Binder,SPOT peptide array binding signal intensity
1,B1,≤ 0

# Target: CaBem1-D1
# Assay: as above
# Summary of the method: as §1
row,Binder,SPOT peptide array binding signal intensity
1,B1,≤ 0

# Target: CaBzz1-D1
# Assay: as above
# Summary of the method: as §1
row,Binder,SPOT peptide array binding signal intensity
1,B1,19

# Target: CaBzz1-D2
# Assay: as above
# Summary of the method: as §1
row,Binder,SPOT peptide array binding signal intensity
1,B1,11.2

# Target: CaCyk3
# Assay: as above
# Summary of the method: as §1
row,Binder,SPOT peptide array binding signal intensity
1,B1,≤ 0

# Target: CaFus1
# Assay: as above
# Summary of the method: as §1
row,Binder,SPOT peptide array binding signal intensity
1,B1,14.5

# Target: CaHof1
# Assay: as above
# Summary of the method: as §1
row,Binder,SPOT peptide array binding signal intensity
1,B1,≤ 0

# Target: CaHse1
# Assay: as above
# Summary of the method: as §1
row,Binder,SPOT peptide array binding signal intensity
1,B1,≤ 0

# Target: CaLsb1
# Assay: as above
# Summary of the method: as §1
row,Binder,SPOT peptide array binding signal intensity
1,B1,≤ 0

# Target: CaLsb4
# Assay: as above
# Summary of the method: as §1
row,Binder,SPOT peptide array binding signal intensity
1,B1,≤ 0

# Target: CaMyo5
# Assay: as above
# Summary of the method: as §1
row,Binder,SPOT peptide array binding signal intensity
1,B1,611

# Target: CaNbp2
# Assay: as above
# Summary of the method: as §1
row,Binder,SPOT peptide array binding signal intensity
1,B1,4.5

# Target: CaRvs167
# Assay: as above
# Summary of the method: as §1
row,Binder,SPOT peptide array binding signal intensity
1,B1,≤ 0

# Target: CaRvs167-3
# Assay: as above
# Summary of the method: as §1
row,Binder,SPOT peptide array binding signal intensity
1,B1,1

# Target: CaSho1
# Assay: as above
# Summary of the method: as §1
row,Binder,SPOT peptide array binding signal intensity
1,B1,≤ 0

# Target: CaSla1-D1-D2
# Assay: as above
# Summary of the method: as §1
row,Binder,SPOT peptide array binding signal intensity
1,B1,0.5

# Target: CaSla1-D3
# Assay: as above
# Summary of the method: as §1
row,Binder,SPOT peptide array binding signal intensity
1,B1,≤ 0

# Target: ScAbp1
# Assay: as above
# Summary of the method: as §1
row,Binder,SPOT peptide array binding signal intensity
1,B1,≤ 0

# Target: ScBbc1
# Assay: as above
# Summary of the method: as §1
row,Binder,SPOT peptide array binding signal intensity
1,B1,≤ 0

# Target: ScBem1-D1
# Assay: as above
# Summary of the method: as §1
row,Binder,SPOT peptide array binding signal intensity
1,B1,≤ 0

# Target: ScBzz1-D1
# Assay: as above
# Summary of the method: as §1
row,Binder,SPOT peptide array binding signal intensity
1,B1,7.5

# Target: ScBzz1-D2
# Assay: as above
# Summary of the method: as §1
row,Binder,SPOT peptide array binding signal intensity
1,B1,1.5

# Target: ScCyk3
# Assay: as above
# Summary of the method: as §1
row,Binder,SPOT peptide array binding signal intensity
1,B1,≤ 0

# Target: ScFus1
# Assay: as above
# Summary of the method: as §1
row,Binder,SPOT peptide array binding signal intensity
1,B1,≤ 0

# Target: ScHof1
# Assay: as above
# Summary of the method: as §1
row,Binder,SPOT peptide array binding signal intensity
1,B1,≤ 0

# Target: ScHse1
# Assay: as above
# Summary of the method: as §1
row,Binder,SPOT peptide array binding signal intensity
1,B1,≤ 0

# Target: ScLsb1
# Assay: as above
# Summary of the method: as §1
row,Binder,SPOT peptide array binding signal intensity
1,B1,≤ 0

# Target: ScLsb2
# Assay: as above
# Summary of the method: as §1
row,Binder,SPOT peptide array binding signal intensity
1,B1,≤ 0

# Target: ScLsb3
# Assay: as above
# Summary of the method: as §1
row,Binder,SPOT peptide array binding signal intensity
1,B1,≤ 0

# Target: ScLsb4
# Assay: as above
# Summary of the method: as §1
row,Binder,SPOT peptide array binding signal intensity
1,B1,≤ 0

# Target: ScMyo3
# Assay: as above
# Summary of the method: as §1
row,Binder,SPOT peptide array binding signal intensity
1,B1,2720

# Target: ScMyo5
# Assay: as above
# Summary of the method: as §1
row,Binder,SPOT peptide array binding signal intensity
1,B1,3220

# Target: ScNbp2
# Assay: as above
# Summary of the method: as §1
row,Binder,SPOT peptide array binding signal intensity
1,B1,≤ 0

# Target: ScPex13
# Assay: as above
# Summary of the method: as §1
row,Binder,SPOT peptide array binding signal intensity
1,B1,≤ 0

# Target: ScRvs167
# Assay: as above
# Summary of the method: as §1
row,Binder,SPOT peptide array binding signal intensity
1,B1,≤ 0

# Target: ScSho1
# Assay: as above
# Summary of the method: as §1
row,Binder,SPOT peptide array binding signal intensity
1,B1,≤ 0

# Target: ScSla1-D1-D2
# Assay: as above
# Summary of the method: as §1
row,Binder,SPOT peptide array binding signal intensity
1,B1,1

# Target: ScSla1-D3
# Assay: as above
# Summary of the method: as §1
row,Binder,SPOT peptide array binding signal intensity
1,B1,7.5

# Target: SpAbp1-D1
# Assay: as above
# Summary of the method: as §1
row,Binder,SPOT peptide array binding signal intensity
1,B1,≤ 0

# Target: SpBbc1
# Assay: as above
# Summary of the method: as §1
row,Binder,SPOT peptide array binding signal intensity
1,B1,6

# Target: SpBzz1-D1
# Assay: as above
# Summary of the method: as §1
row,Binder,SPOT peptide array binding signal intensity
1,B1,52.5

# Target: SpBzz1-D2
# Assay: as above
# Summary of the method: as §1
row,Binder,SPOT peptide array binding signal intensity
1,B1,1.5

# Target: SpCyk3
# Assay: as above
# Summary of the method: as §1
row,Binder,SPOT peptide array binding signal intensity
1,B1,≤ 0

# Target: SpHof1
# Assay: as above
# Summary of the method: as §1
row,Binder,SPOT peptide array binding signal intensity
1,B1,≤ 0

# Target: SpHof1-2
# Assay: as above
# Summary of the method: as §1
row,Binder,SPOT peptide array binding signal intensity
1,B1,≤ 0

# Target: SpHof1-3
# Assay: as above
# Summary of the method: as §1
row,Binder,SPOT peptide array binding signal intensity
1,B1,≤ 0

# Target: SpHse1
# Assay: as above
# Summary of the method: as §1
row,Binder,SPOT peptide array binding signal intensity
1,B1,7

# Target: SpLsb1
# Assay: as above
# Summary of the method: as §1
row,Binder,SPOT peptide array binding signal intensity
1,B1,≤ 0

# Target: SpLsb4
# Assay: as above
# Summary of the method: as §1
row,Binder,SPOT peptide array binding signal intensity
1,B1,≤ 0

# Target: SpMyo1
# Assay: as above
# Summary of the method: as §1
row,Binder,SPOT peptide array binding signal intensity
1,B1,1220

# Target: SpNbp2
# Assay: as above
# Summary of the method: as §1
row,Binder,SPOT peptide array binding signal intensity
1,B1,≤ 0

# Target: SpPex13
# Assay: as above
# Summary of the method: as §1
row,Binder,SPOT peptide array binding signal intensity
1,B1,1

# Target: SpRvs167
# Assay: as above
# Summary of the method: as §1
row,Binder,SPOT peptide array binding signal intensity
1,B1,3.5

# Target: SpSla1-D1-D2
# Assay: as above
# Summary of the method: as §1
row,Binder,SPOT peptide array binding signal intensity
1,B1,≤ 0

# Target: SpSla1-D3
# Assay: as above
# Summary of the method: as §1
row,Binder,SPOT peptide array binding signal intensity
1,B1,≤ 0
